Reference: PubChem BioAssay (NCATS)
Inconclusive results are not listed. Active and inactive are the calls of the source. Unless noted, no rule for the calls is given here.

Columns and labels:
[1] = qHTS profiling of the MIPE4 collection as inhibitors of Plasmodium falciparum (3D7) proliferation (AID 743344);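 also: scaled between DMSO vehicle wells and 0.29 µM artemisinin as full inhibition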; conditions: P. falciparum 3D7 in erythrocytes, SYBR Green DNA fluorescence, 72 h; at 28.5 µM unless noted
Outline: (§1)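 Parasite DNA was quantified by SYBR Green I fluorescence (ex 485, em 535 nm) after overnight lysis in saponin/Triton buffer at room temperature. Cultures at 0.3% parasitemia and 2.5% hematocrit were first exposed to compound for 72 h at 37 C; signals were normalised to artemisinin (0.29 uM) and vehicle wells.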

[2] = qHTS profiling of the MIPE4 collection as inhibitors of Plasmodium falciparum (DD2) proliferation (AID 743345); conditions: P. falciparum Dd2 in erythrocytes, SYBR Green DNA, 72 h; at 28.5 µM unless noted
Outline: as §1

[3] = qHTS profiling of the MIPE4 collection as inhibitors of Plasmodium falciparum (DD2) proliferation (Rep 2) (AID 743346); conditions: P. falciparum Dd2 in erythrocytes, SYBR Green DNA, 72 h; at 28.5 µM unless noted
Outline: as §1

[4] = qHTS profiling of the MIPE4 collection as inhibitors of Plasmodium falciparum (HB3) proliferation (AID 743347);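 also: plate controls were DMSO vehicle wells for no effect and artemisinin wells for full effect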; conditions: P. falciparum HB3 in erythrocytes, SYBR Green DNA, 72 h; at 28.5 µM unless noted
Outline: as §1

[5] = High-throughput drug toxicity screening in the BPDCN cell line Gen2.2 (AID 1224824); conditions: Gen2.2 BPDCN cells; at 45.8 µM (top of the series) unless noted;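 also: cells exposed to compounds for 48 h before reading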
Outline: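 CellTiter-Glo luminescence read after 48 h compound exposure at 37 C defines viability; percent activity set with DMSO as 100% and bortezomib (9.2 uM final) as 0%. 500 exponentially growing cells per well, RPMI plus 10% FBS.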

[6] = High-throughput drug toxicity screening in the BPDCN cell line Cal-1 (AID 1224825); conditions: Cal-1 BPDCN cell viability, qHTS; at 45.8 µM (top of the series) unless noted
Outline: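 CellTiter-Glo luminescence after 48 h compound exposure; percent activity scaled with DMSO as 100% and bortezomib (9.2 uM final) as 0%. Cal-1 cells seeded at 500/well in RPMI, 10% FBS, no phenol red.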

[7] = qHTS assay for measurement of the activity of small molecule inhibitors on Zika virus induced Caspase-3 activity in human iPSC derived neural progenitor cells (hNPCs) (AID 1224857; active = well fitted inhibition curve with a large enough effect; also: % of control where 0% means no effect; nearly all actives have a fitted effect of over 65% in size)
Outline: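 After overnight (16–20 h) culture at 350 cells/well, hNPCs get compound, then ZIKV 2 FFU/cell one hour later. Six hours on, Caspase-Glo 3/7 is added and luminescence measured.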

[8] = qHTS assay for measurement of the activity of small molecule inhibitors on Zika virus induced Caspase-3 activity in human astrocytoma cells (AID 1224859; active = well fitted inhibition curve with a large enough effect;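 also: plate controls were ZIKV-infected untreated cells for no effect and uninfected cells for full effect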)
Outline: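 Inhibition of Zika-induced caspase-3/7 activity: SNB-19 cells, 1 h compound pretreatment, ZIKV 2 FFU/cell for 6 h at 37 C, Caspase-Glo luminescence read-out.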

[9] = qHTS Screen of the MIPE 4.0 Collection Against Ewings Sarcoma (RDES) (AID 1259252; active = well fitted inhibition curve with a large enough effect; also: nearly all actives have a fitted effect of over 35% in size; also: potency is read from the fitted curve at half-maximal effect)
Outline: (§2)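 Log-phase cells in RPMI with 5% FBS attached for 4 h, then received compounds as a titration for 48 h at 37C, 5% CO2. Viability was read by CellTiter-Glo luminescence and normalized to DMSO and no-cell wells.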

[10] = qHTS Screen of the MIPE 4.0 Collection Against Ewings Sarcoma (TC71) (AID 1259253; active = well fitted inhibition curve with a large enough effect; also: nearly all actives have a fitted effect of over 40% in size; also: potency is read from the fitted curve at half-maximal effect)
Outline: as §2

[11] = qHTS Screen of the MIPE 4.0 Collection Against Ewings Sarcoma (EW8) (AID 1259255; active = well fitted inhibition curve with a large enough effect; also: nearly all actives have a fitted effect of over 35% in size; also: potency is read from the fitted curve at half-maximal effect;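 as to viability: 100% = DMSO-treated cells and 0% = medium-only wells without cells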)
Outline: as §2

Row | Compound | parasite growth, % of DMSO control [1] [%] | parasite growth remaining, % of DMSO control (lower = more inhibition) [2] [%] | parasite growth, % of control (lower = inhibition) [3] [%] | growth, % of control [4] [%] | cell viability, % of control (lower = more cytotoxic) [5] [%] | viability (% of control) [6] [%] | Potency [7] | Potency [8] | Potency [9] | Potency [10] | Potency [11]
1 | NC(=O)Nc1sc(-c2ccc(F)cc2)cc1C(N)=O | 6.58 | 8.68 | 9.96 | 3.76 | 3.62 | 3.13 | inactive | inactive | 1.05 µM (active) | 1.66 µM (active) | 3.72 µM (active)
2 | Nc1nc(N)c2nc(-c3cccc(O)c3)c(-c3cccc(O)c3)nc2n1 | 15.5 | 10.5 | 26.2 | 11 | 15.8 | 5.3 | inactive | inactive | 23.5 µM (active) | 20.9 µM (active) | 23.5 µM (active)
3 | Cc1cc(-c2nnc3n2CCCCC3)c(C)n1-c1ccccc1 | 23 | 36.9 | 26.6 | 16.4 | 229 | 98.4 | inactive | inactive | inactive | inactive | inactive
4 | COc1cccc2c1C(=O)c1c(O)c3c(c(O)c1C2=O)C[C@@](O)(C(=O)CO)C[C@@H]3O[C@H]1C[C@H](N)[C@@H](O)[C@H](C)O1 | 3.7 | 4.88 | 4.28 | 2.54 | 8.09 | 4.51 | inactive | inactive | 0.264 µM (active) | 0.187 µM (active) | 0.0296 µM (active)
5 | Cc1cnn(C)c1C(=O)Nc1cc(Nc2ccc3c(C=Cc4ccccn4)n[nH]c3c2)ccc1F | 4.63 | 12.8 | 19.1 | 6.36 | 97.2 | 10.9 | inactive | inactive | 26.4 µM (active) | 16.6 µM (active) | 18.7 µM (active)
6 | CC(O)(C#Cc1ccc2c(c1)N(c1nc(N)ncc1Cl)CC2)c1nccs1 (stereo unspecified) | 11.7 | 33.4 | 22.8 | 5.79 | 279 | 37.2 | inactive | inactive | 16.6 µM (active) | 20.9 µM (active) | 20.9 µM (active)
7 | Cc1ccc(-n2[nH]c(C)c(N=Nc3cccc(-c4cccc(C(=O)O)c4)c3O)c2=O)cc1C | 57 | 92.5 | 72.1 | 72.9 | 180 | 28.2 | inactive | inactive | 18.7 µM (active) | 11.8 µM (active) | 18.7 µM (active)
8 | CC(C)c1cc(C(C)C)c(CC(=O)NS(=O)(=O)Oc2c(C(C)C)cccc2C(C)C)c(C(C)C)c1 | 82.5 | 89.6 | 80.1 | 89.6 | 94.3 | 60.9 | inactive | inactive | 7.43 µM (active) | 0.743 µM (active) | 7.43 µM (active)
9 | C[C@@H]1CC[C@@]2(OC1)OC1CC3C4CC=C5CC(O)CCC5(C)C4CCC3(C)C1[C@@H]2C (stereo partly specified) | 94.4 | 97.8 | 64.4 | 99.7 | 128 | 115 | inactive | inactive | inactive | inactive | inactive
10 | C=CCNc1c(O)cc2c(O)c1C[C@@H](C)C[C@H](OC)[C@@H](O)[C@@H](C)C=C(C)[C@H](OC(N)=O)[C@@H](OC)C=CC=C(C)C(=O)N2 | 4.69 | 6.14 | 11.1 | 8.78 | 5.31 | 6.05 | inactive | inactive | 2.64 µM (active) | 2.35 µM (active) | 5.9 µM (active)
11 | CN(CC(=O)N(Cc1ccc(C2CCCCC2)cc1)c1ccc(C(=O)O)c(O)c1)S(=O)(=O)c1c(F)c(F)c(F)c(F)c1F | 51 | 95.9 | 53.5 | 27.9 | 52.5 | 3.33 | inactive | inactive | 18.7 µM (active) | 8.33 µM (active) | 9.35 µM (active)
12 | C[C@H]1O[C@H](O[C@H]2[C@H](O)[C@@H](O)[C@@H](O[C@H]3[C@H](O)[C@@H](O)C(O)O[C@H]3CO)O[C@H]2CO)[C@H](O)[C@@H](O)[C@H]1N[C@H]1C=C(CO)[C@@H](O)[C@H](O)[C@@H]1O (stereo partly specified) | 92.3 | 127 | 88.4 | 103 | 193 | 134 | inactive | inactive | inactive | inactive | inactive
13 | COC(=O)[C@@H]1[C@H]2C[C@@H]3c4[nH]c5ccccc5c4CCN3C[C@@H]2CC[C@@H]1O | 79.9 | 93.2 | 69.1 | 66.3 | 24.1 | 21.8 | inactive | inactive | inactive | inactive | inactive
14 | Oc1cc2c(cc1O)C1c3ccc(O)c(O)c3OCC1(O)C2 (stereo unspecified) | 13 | 106 | 15.2 | 9.94 | 167 | 105 | inactive | inactive | inactive | inactive | inactive
15 | CN1CCCN(C(=O)c2cccc(-c3ccc(C=C4C(=O)Nc5ccc(Cl)cc54)o3)c2)CC1 | 3.74 | 5.68 | 6.52 | 4.36 | 9.19 | 2.05 | inactive | inactive | 20.9 µM (active) | 16.6 µM (active) | 10.5 µM (active)
16 | C=C[C@@H]1CN2CCC1C[C@H]2[C@H](O)c1ccnc2ccc(OC)cc12 (stereo partly specified) | 10.4 | 9.84 | 15.1 | 12.1 | 111 | 70 | inactive | inactive | inactive | inactive | inactive
